About 83,000 compounds went through this panel and 20% of them were active in at least one assay; those are over-represented in the sample as a whole.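 In brief: 96-well plates, 48 h treatment, single concentration, percent growth endpoint.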 Values without a mark were called inactive. Activity calls are given as the source filed them. How the source made its calls: active means growth percent below 10; inactive means the rest.

In this test the test system is HL-60(TB) leukemia. Put plainly: NCI-60 one-dose screen, 48 h (100 = growth as untreated, 0 = no growth, -100 = all killed). As to conditions: 10 µM unless noted.
Take `CCCSc1nc(N)nc2nc[nH]c12`: the growth was 74.6%.
With `COc1ccc(C(=O)c2cc(C)c(OC)c(C)c2)c(OC)c1N(C(=O)CCl)C(=O)CCl`, the growth was -42.3% (active).
As for `C[C@H]1[C@H](C)CC[C@]2(CO)CC[C@]3(C)C(=CC[C@@H]4[C@@]5(C)Cc6c([nH]c7ccccc67)C(C)(C)[C@@H]5CC[C@]43C)[C@H]12`, the growth is 81.7%.
On to `COc1ccc(Cn2cc3c(c2-c2cc(OC)c(OC)c(OC)c2)CCc2c(CO)noc2-3)cc1`, for which the growth was -36.2% (active).
For `O=C(Nc1ccc(Nc2ncccn2)cc1)NC1C=c2ccccc2=CC1` (stereo not drawn), the growth was 74.1%.
Regarding `CCn1c2c(c3ccccc31)SC1c3cccn3CCN1C2=S` (stereo not drawn), the growth was 87.5%.
Consider `COc1ccc(C/C(C)=C(/c2ccc(OCCN3CCCCCC3)cc2)c2ccc(OC(=O)c3ccccc3)cc2)cc1`, for which the growth is 68.7%.
As for `Cc1ccc(S(=O)(=O)Oc2ccc3sc4c(CO)ccc(NCCN(C)C)c4c(=O)c3c2)cc1`, the growth was -51.1% [100 µM] (active).
For `Cc1cc(=O)oc2cc(Oc3nc(-c4cccs4)cn4c(-c5cccs5)cnc34)ccc12` the value was 77.6%; for `COc1cc2c(cc1OC)-c1ccc3cc4c(cc3c1N(CCCN1CCCCC1)C2)OCO4`, 37.1%.
With `CCCc1cccc(CCC)c1O`, the growth was 105%.
Consider `O=c1oc2cc(OS(=O)(=O)C3CC3)ccc2c2c1CCCCCC2`, for which the growth is 80.1%.
As to `Oc1c(I)cc(I)cc1CNCc1ccccn1`, the growth is 20.2%.
For `Cl.Fc1c[c-]c(-c2ccccn2)c(F)c1.[Pt].c1ccc([PH+](C[PH+](c2ccccc2)c2ccccc2)c2ccccc2)cc1` the value was -33.7% (active); for `COc1ccc(-c2nc(Nc3nc4ccccc4[nH]3)nc(N)c2C#N)cc1`, 97.8%; for `CC(C)/C=N/NC(N)=S`, 104%.
For the molecule `COc1ccccc1NS(=O)(=O)c1cccc(C(=O)Nc2ccc(Br)cc2)c1`, the growth was 29.4%.
For `CCOC(=O)C1=CCC(n2cc(C)c(=O)[nH]c2=O)O1` (stereo not drawn) the value was 89.8%; for `S=C1NC2(c3ccccc3)CCC(=S)N2c2ccccc21` (stereo not drawn), 104%; for `FC(F)(F)c1[nH]ncc1-c1nc2c(N3CCCCC3)cc3[nH]ncc3c2c2c1CCCC2`, -1.46% (active).
Take `O=[N+]([O-])c1ccc2nc3c4ccccc4c4ccccc4c3nc2c1`: the growth was 77.2%.
Regarding `CCCC(C)(C)COC(=O)c1cccc(N)c1`, the growth is 57.8%.
For `O=C(c1ccc(Cl)cc1)c1ccccc1Cl` the value was 96.4%; for `COc1ccc(C(=O)Cn2c(C(=O)c3ccc(OC)cc3)nc3ccccc32)cc1`, -50.7% (active); for `c1ccc(-c2cn3c(ccc4ccccc43)n2)cc1`, 24.4%.
Regarding `C#CCn1cnc2c(Nc3cccc(NC(=O)CCl)c3)ncnc21`, the growth is 7.89% (active).
Consider `Nc1ccccc1-c1ccc(-c2ccc(Cl)cc2)c2c1[nH]c1ccccc12`, for which the growth was 70.9%.
For `Cc1cc(-c2noc(C(F)(F)F)n2)ccc1N1CCN(c2cc(C(=O)N(C)C)no2)CC1` the value was 49.7%.

These data come from PubChem BioAssay (NCI).
